Inconclusive results are not listed. Calls of active or inactive are those of the source. Unless noted, the call rests on the fitted dose curve; in most records, active means well fitted curve in the direction sought with a large enough effect; inconclusive means small, poorly fitted or top-dose-only effect, or another doubt; inactive means no such curve, though single readings can be large; an effect the other way counts as inactive or inconclusive.

Results on eleven compounds are retold here after PubChem BioAssay (NCATS).

In assay [1] the target is Aldehyde dehydrogenase, mitochondrial (Homo sapiens) (UniProt P05091). Nature of the assay: qHTS for Inhibitors of the Aldehyde Dehydrogenase Family (ALDH2) Confirmatory screens (AID 2061303; active means well fitted inhibition curve with a large enough effect; title and protocol of this record describe different tests; further: nearly all actives have a fitted effect of over 45% in size; further: potency means the concentration at half of the fitted maximal effect).
The target in assay [2] is Retinaldehyde dehydrogenase 3 (Homo sapiens) (UniProt P47895). The assay can be described thus: qHTS for Inhibitors of the Aldehyde Dehydrogenase Family (ALDH1A3) Confirmatory screens (AID 2061311). Further: nearly all actives have a fitted effect of over 60% in size. Further: potency means the concentration at half of the fitted maximal effect.
Assay [3] has as its target Retinal dehydrogenase 2 (Homo sapiens) (UniProt O94788). The assay can be described thus: qHTS for Inhibitors of the Aldehyde Dehydrogenase Family (ALDH1A2) Confirmation screens (AID 2061314). Further: nearly all actives have a fitted effect of over 65% in size. Further: potency means the concentration at half of the fitted maximal effect. On the technique in general: qHTS replaces the single test concentration by a dilution series.
The target in assay [4] is Aldehyde dehydrogenase 1A1 (Homo sapiens) (UniProt P00352). The assay can be described thus: qHTS for Inhibitors of the Aldehyde Dehydrogenase Family (ALDH1A1) Confirmatory screens (AID 2061316). Further: nearly all actives have a fitted effect of over 65% in size. Further: potency means the concentration at half of the fitted maximal effect.
Assay [5] deals with Aldehyde dehydrogenase, mitochondrial (Homo sapiens) (UniProt P05091). Nature of the assay: qHTS for Inhibitors of the Aldehyde Dehydrogenase Family (ALDH2) Primary screen (AID 2061308). Further: nearly all actives have a fitted effect of over 55% in size. Further: potency means the concentration at half of the fitted maximal effect.
Assay [6] concerns the target Retinaldehyde dehydrogenase 3 (Homo sapiens) (UniProt P47895). The assay can be described thus: qHTS for Inhibitors of the Aldehyde Dehydrogenase Family (ALDH1A3) Primary screen (AID 2061315). Further: potency means the concentration at half of the fitted maximal effect.
A short description of assay [7]: BET inhibitor-based combinations targeting novel dependencies in MECOM-rearranged (r) AML: UCSD-AML1 cell line (AID 2202235). Further: series mostly up to about 46 µM; nearly all actives have a fitted effect of over 40% in size. The procedure, abridged: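 Normalized to DMSO and empty-well controls, the luminescence data from CellTiter-Glo after 48 hr drug exposure were fitted across 11 concentrations. Reported metrics are area under the dose-response curve and its Z-transformed form.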

A short description of assay [8]: qHTS for Inhibitors of the Aldehyde Dehydrogenase Family (ALDH1A2, ALDH1A3, ALDH2, ALDH3A1) (AID 2061307). Further: nearly all actives have a fitted effect of over 50% in size.

With `O=C1c2cccc3cccc(c23)C(=O)N1CCN1CCN(S(=O)(=O)c2cccc([N+](=O)[O-])c2)CC1`, the Potency result in assay [1], in assay [2], in assay [3] and in assay [4] was “inactive” in each case.
As to `CC(=O)NC(C)c1cc(Cl)c2cccnc2c1O` (stereo not given), the Potency result in assay [1], in assay [5] and in assay [6] was “inactive” throughout. Besides, in assay [3], the Potency is 28.3 µM (active).
In the case of `N#Cc1nc2c(nc1C#N)-c1ccccc1C2=O`, the Potency in assay [1] was 10 µM (active). Further, the Potency entry in assay [2] and in assay [4] was “inactive” throughout.
Take `N#Cc1c(-c2ccc(Cl)c([N+](=O)[O-])c2)no[n+]1[O-]`: the Potency in assay [1] was 2.83 µM (active); in assay [5] it was 0.398 µM (active); in assay [3], 2.83 µM (active); in assay [4] it was 7.98 µM (active). Moreover, in assay [6], the Potency result is “inactive”.
On to `Cc1c(C(=O)OCC2CCCO2)[nH]c2c1C(=O)CCC2` (stereo not given), for which the Potency entry in assay [1], in assay [5] and in assay [6] was “inactive” throughout. The Potency in assay [3] was 28.3 µM (active); in assay [4] it was 3.18 µM (active).
As for `Cc1ccc(OCCn2c(CCNC(=O)c3cccc(N)c3)nc3ccccc32)cc1`, the Potency entry in assay [1], in assay [5], in assay [3], in assay [6] and in assay [4] was “inactive” in each case.
Turning to `Clc1nc(CN2CCOCC2)nc2sc3c(c12)CCCC3`, the Potency in assay [1] is 4 µM (active). Further, the Potency entry in assay [5] and in assay [6] was “inactive” in each case.
As for `COc1cccc(-c2ccc(NC(=O)C3=C(C(=O)O)CCC3)c(F)c2)c1`, the Potency entry in assay [1], in assay [5] and in assay [7] was “inactive” each time. For the same compound, the Potency in assay [4] is 12.7 µM (active).
For `Cc1ccc2nc3sc(C(=O)NC4CCCC4)cc3cc2c1`, the Potency entry in assay [1], in assay [5] and in assay [6] was “inactive” in each case.
Regarding `C=CC(C)(O)CC/C=C(\C)C1CC=C(C)C(=O)O1` (stereo not given), the Potency entry in assay [8] and in assay [5] was “inactive” each time. Further, the Potency in assay [2] was 22.5 µM (active); in assay [6], 14.1 µM (active).
Regarding `COc1ccc(C2Nc3ccccc3C(=O)N2Cc2ccccc2)cc1COc1ccc(F)cc1` (stereo not given), the Potency entry in assay [1], in assay [5], in assay [6] and in assay [4] was “inactive” in each case. In addition, the Potency in assay [3] is 15.9 µM (active).
